Inconclusive results are not listed. Entries that show only a call come without a potency. Activity calls are given as the source filed them. Calls come from the whole dose curve; as a rule, active = well fitted inhibition curve with a large enough effect; inconclusive = small, poorly fitted or top-dose-only effect; inactive = flat fitted curve, though single readings scatter.
Potency is the fitted concentration of half-maximal effect.

Chain of Ubiquitin carboxyl-terminal hydrolase 1 (Homo sapiens) (O94782 whole entry, looked up): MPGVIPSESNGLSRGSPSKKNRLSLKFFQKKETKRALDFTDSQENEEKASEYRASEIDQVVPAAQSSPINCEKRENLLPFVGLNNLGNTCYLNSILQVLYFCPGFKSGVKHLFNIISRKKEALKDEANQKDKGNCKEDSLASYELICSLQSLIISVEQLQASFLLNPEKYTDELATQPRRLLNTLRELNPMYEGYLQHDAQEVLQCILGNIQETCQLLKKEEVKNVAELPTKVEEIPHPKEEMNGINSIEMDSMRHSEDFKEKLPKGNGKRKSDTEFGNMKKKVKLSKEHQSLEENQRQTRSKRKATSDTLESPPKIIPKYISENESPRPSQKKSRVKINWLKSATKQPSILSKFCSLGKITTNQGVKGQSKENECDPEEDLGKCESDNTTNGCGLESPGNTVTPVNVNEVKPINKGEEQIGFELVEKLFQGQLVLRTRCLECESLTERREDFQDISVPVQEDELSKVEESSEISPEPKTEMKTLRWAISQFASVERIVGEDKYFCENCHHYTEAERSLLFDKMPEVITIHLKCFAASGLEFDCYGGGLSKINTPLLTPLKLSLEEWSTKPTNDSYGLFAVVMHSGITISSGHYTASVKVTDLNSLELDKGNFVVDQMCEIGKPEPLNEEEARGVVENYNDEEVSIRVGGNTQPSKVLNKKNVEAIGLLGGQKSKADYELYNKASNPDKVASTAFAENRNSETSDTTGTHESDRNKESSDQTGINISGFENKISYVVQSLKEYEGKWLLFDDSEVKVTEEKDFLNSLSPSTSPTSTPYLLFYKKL

The test concerns the target Ubiquitin carboxyl-terminal hydrolase 1 (Homo sapiens) (UniProt O94782). Kind of test: Inhibitors of USP1/UAF1: Pilot qHTS (AID 504865). Note: nearly all actives have a fitted effect of over 35% in size. To be noted: purified USP1/UAF1, Ub-rhodamine cleavage fluorescence; series mostly up to 114 µM. In a few lines: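 In 50mM HEPES pH 7.8 containing 0.5mM EDTA, 1mM TCEP, 0.1 mg/ml BSA and 0.01% Tween-20, 1nM USP1/UAF1 is exposed to compound for 15 min, then Ub-Rho (150nM final) is added and fluorescence is read over time.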
(In qHTS, concentration-response curves come from the screen itself.)
As for `O=C(CCCCCCCCCCCCC1CCCC1)Nc1ccc(S(=O)(=O)c2ccc(NC(=O)CCCCCCCCCCCCC3CCCC3)cc2)cc1`, the Potency entry was “inactive”.
Regarding `COC(=O)CC[C@H](N)C(=O)O`, the Potency result was “inactive”.
The entry for `CC1=C(/C=C/C(C)=C/C=C/C(C)=C/C(=O)Oc2c(C)c(C)c3c(c2C)CC[C@@](C)(CCC[C@H](C)CCC[C@H](C)CCCC(C)C)O3)C(C)(C)CCC1` is “inactive”; for `C[N+]1(C)[C@@H]2CC(OC(=O)C(O)(c3cccs3)c3cccs3)C[C@H]1[C@@H]1O[C@@H]12` (some centres undefined) it is “inactive”.
Take `Cc1ncc(C[n+]2csc(CCOP(=O)(O)O)c2C)c(N)n1`: the Potency result was “inactive”.
In the case of `CC(C)c1ncc([N+](=O)[O-])n1C`, the Potency entry was “inactive”.
The figure for `Cc1cc(-c2ccc(N=Nc3c(S(=O)(=O)O)cc4cc(S(=O)(=O)O)cc(N)c4c3O)c(C)c2)ccc1N=Nc1c(S(=O)(=O)O)cc2cc(S(=O)(=O)O)cc(N)c2c1O` is 8.91 µM (active); for `Cn1cc(NC(=O)c2cc(NC(=O)c3cc(NC=O)cn3C)cn2C)cc1C(=O)NCCC(=N)N` it is “inactive”.
For `Cc1c(C)c2c(c(C)c1OC(=O)CCC(=O)O)CC[C@@](C)(CCC[C@H](C)CCC[C@H](C)CCCC(C)C)O2` the value was 35.5 µM (active).
For the compound `CO/N=C(\C(=O)N[C@@H]1C(=O)N2C(C(=O)[O-])=C(C[n+]3cccc4c3CCC4)CS[C@H]12)c1csc(N)n1`, the Potency entry was “inactive”.
As to `CNC(=O)OCc1cccc(COC(=O)NC)n1`, the Potency entry was “inactive”.
The entry for `FC(F)(F)C(F)(F)C(F)(F)C(F)(F)C(F)(F)C(F)(F)F` is “inactive”.
For `CC(=O)N[C@@H]1C(O[C@H]2O[C@H](C(=O)O)C(O)[C@H](O)[C@H]2O)[C@H](O)[C@@H](CO)O[C@H]1O[C@@H]1C(C(=O)O)O[C@@H](O[C@H]2[C@H](O)[C@@H](CO)OC(O)[C@@H]2NC(C)=O)[C@H](O)[C@H]1O` (some centres undefined) the value was “inactive”; for `NC(=O)[C@H]1O[C@@H](O)[C@H](O)[C@@H](O)[C@@H]1O`, “inactive”; for `O=[n+]1ccn([O-])c2ccccc21`, “inactive”.
For `CC(CN(C)C)CN1c2ccccc2Sc2ccc(C(F)(F)F)cc21` (centres undefined) the value was “inactive”.
Turning to `CNC(=O)C[C@@H](N)C(=O)N[C@@H](C(=O)N[C@@H]1C(=O)N2[C@@H]1SC(C)(C)[C@@H]2C(=O)O)c1ccc(O)cc1`, the Potency entry was “inactive”.
For the compound `NC(=O)C1c2ccccc2CCc2ccccc21`, the Potency entry is “inactive”.
Regarding `Oc1ccc(/C=C/c2cc(O)cc(O)c2)cc1`, the Potency entry is “inactive”.
With `Nc1nc(=O)n([C@@H]2CS[C@H](CO)O2)cc1F`, the Potency result is “inactive”.
For the compound `O=C(CCCN1CCC(C(=O)c2ccc(F)cc2)CC1)c1ccc(F)cc1`, the Potency result is “inactive”.
The entry for `CCOC(=S)SSC(=S)OCC` is “inactive”; for `Cc1cccc(C)c1NC(=O)NC1=CCCN1C` it is “inactive”; for `FC(F)(F)COCC(F)(F)F` it is “inactive”.
As to `CSCCC(N)C(=O)O` (centres undefined), the Potency result is “inactive”.
The entry for `CCN(CC)CCC(=O)N1c2ccccc2Sc2ccc(C(F)(F)F)cc21` is “inactive”.
Regarding `CC[C@H]1OC(=O)[C@H](C)[C@@H](O[C@H]2C[C@@](C)(OC)[C@@H](O)[C@H](C)O2)C(C)[C@@H](O[C@@H]2O[C@H](C)C[C@H](N(C)C)[C@@H]2O)[C@](C)(OC)C[C@@H](C)C(=O)[C@H](C)[C@@H](O)[C@]1(C)O` (some centres undefined), the Potency entry was “inactive”.
Regarding `O=C(NCCNCC(O)COc1ccc(O)cc1)N1CCOCC1` (centres undefined), the Potency entry is “inactive”.
Consider `CCC(C(=O)NC(N)=O)c1ccccc1` (centres undefined), for which the Potency result is “inactive”.
The entry for `O=P(O)(O)OC[C@H]1O[C@](O)(COP(=O)(O)O)[C@@H](O)[C@@H]1O` is “inactive”; for `OCCCNc1ccccc1` it is “inactive”; for `CCOC(=O)C1=C(COCCN)NC(C)=C(C(=O)OC)C1c1ccccc1Cl` (centres undefined) it is “inactive”.
With `O=C(O)COc1ccccc1/C=N/NC(=O)c1ccncc1`, the Potency entry was “inactive”.
The entry for `C(=C\c1ccncc1)/c1ccccc1` is “inactive”.
